According to PubChem BioAssay (NCATS):
Records with an inconclusive call do not appear. The source made the active and inactive calls. Calls come from the whole dose curve; as a rule, active = well fitted cell-killing curve with a large enough effect; inconclusive = small, poorly fitted or top-dose-only effect, or effect the other way; inactive = no such curve, though single readings can be large or run the other way.

Experiments:
[1] = Quantitative High-Throughput drug screen in 47 multiple myeloma cell lines against the NCATS MIPE library collection: MM1R_ATCC cell viability assay (AID 1918981); note: nearly all actives have a fitted effect of over 35% in size
Procedure, shortened: (§1)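 Cells were exposed to library compounds for 48 hours, after which ATP was measured by CellTiter-Glo. Signal was taken as median relative luminescence units.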

[2] = Quantitative High-Throughput drug screen in 47 multiple myeloma cell lines against the NCATS MIPE library collection: LP1_DSMZ cell viability assay (AID 1918982); note: nearly all actives have a fitted effect of over 35% in size
Procedure, shortened: as §1

[3] = Quantitative High-Throughput drug screen in 47 multiple myeloma cell lines against the NCATS MIPE library collection: KMS28PE_JCRB cell viability assay (AID 1918983); note: nearly all actives have a fitted effect of over 35% in size
Procedure, shortened: as §1

[4] = Quantitative High-Throughput drug screen in 47 multiple myeloma cell lines against the NCATS MIPE library collection: L363_DSMZ cell viability assay (AID 1918984); note: nearly all actives have a fitted effect of over 40% in size
Procedure, shortened: as §1

[5] = Quantitative High-Throughput drug screen in 47 multiple myeloma cell lines against the NCATS MIPE library collection: KMS34_JCRB cell viability assay (AID 1918985); note: nearly all actives have a fitted effect of over 40% in size
Procedure, shortened: as §1

[6] = Quantitative High-Throughput drug screen in 47 multiple myeloma cell lines against the NCATS MIPE library collection: OCIMY7_PLB cell viability assay (AID 1918987); note: nearly all actives have a fitted effect of over 65% in size
Procedure, shortened: as §1

[7] = Quantitative High-Throughput drug screen in 47 multiple myeloma cell lines against the NCATS MIPE library collection: OPM1_PLB cell viability assay (AID 1918989); note: nearly all actives have a fitted effect of over 40% in size
Procedure, shortened: as §1

[8] = Quantitative High-Throughput drug screen in 47 multiple myeloma cell lines against the NCATS MIPE library collection: SKMM1_PLB cell viability assay (AID 1919863); settings: SKMM1 myeloma viability, CellTiter-Glo ATP, 48 h; viability: hits give low values; note: nearly all actives have a fitted effect of over 35% in size
Procedure, shortened: as §1

[9] = Quantitative High-Throughput drug screen in 47 multiple myeloma cell lines against the NCATS MIPE library collection: U266_ATCC cell viability assay (AID 1919864); note: nearly all actives have a fitted effect of over 35% in size;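 for viability (% of DMSO control): 0% = media-only wells without cells and 100% = DMSO-only wells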
Procedure, shortened: as §1

[10] = Quantitative High-Throughput drug screen in 47 multiple myeloma cell lines against the NCATS MIPE library collection: XG6_PLB cell viability assay (AID 1919865); note: nearly all actives have a fitted effect of over 40% in size
Procedure, shortened: as §1

[11] = Quantitative High-Throughput drug screen in 47 multiple myeloma cell lines against the NCATS MIPE library collection: XG1_PLB cell viability assay (AID 1919866); note: nearly all actives have a fitted effect of over 35% in size
Procedure, shortened: as §1

[12] = Quantitative High-Throughput drug screen in 47 multiple myeloma cell lines against the NCATS MIPE library collection: VP6_DJ cell viability assay (AID 1919867); note: nearly all actives have a fitted effect of over 40% in size
Procedure, shortened: as §1

[13] = Quantitative High-Throughput drug screen in 47 multiple myeloma cell lines against the NCATS MIPE library collection: UTMC2_PLB cell viability assay (AID 1919868); settings: CellTiter-Glo ATP luminescence, 48 h; viability (% of DMSO control): at 45.8 µM (top of the series); note: nearly all actives have a fitted effect of over 55% in size;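 for viability (% of DMSO control): 100% = DMSO-only wells and 0% = media-only wells without cells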
Procedure, shortened: as §1

[14] = Quantitative High-Throughput drug screen in 47 multiple myeloma cell lines against the NCATS MIPE library collection: PE2_PLB cell viability assay (AID 1919869); note: nearly all actives have a fitted effect of over 35% in size
Procedure, shortened: as §1

[15] = Quantitative High-Throughput drug screen in 47 multiple myeloma cell lines against the NCATS MIPE library collection: RPMI8226_ATCC cell viability assay (AID 1919871); note: nearly all actives have a fitted effect of over 30% in size
Procedure, shortened: as §1

[16] = Quantitative High-Throughput drug screen in 47 multiple myeloma cell lines against the NCATS MIPE library collection: OPM2_DSMZ cell viability assay (AID 1919872); note: nearly all actives have a fitted effect of over 30% in size
Procedure, shortened: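 qHTS of the MIPE 4.0 collection: 500 myeloma cells/well, 48 h drug exposure at 37C in 5% CO2, then CellTiter-Glo for 5 min at room temperature before luminescence reading.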

[17] = Quantitative High-Throughput drug screen in 47 multiple myeloma cell lines against the NCATS MIPE library collection: KMS11_JCRBsus cell viability assay (AID 1919873); note: nearly all actives have a fitted effect of over 50% in size
Procedure, shortened: as §1

[18] = Quantitative High-Throughput drug screen in 47 multiple myeloma cell lines against the NCATS MIPE library collection: KMS28BM_JCRB cell viability assay (AID 1919874); note: nearly all actives have a fitted effect of over 35% in size
Procedure, shortened: as §1

[19] = Quantitative High-Throughput drug screen in 47 multiple myeloma cell lines against the NCATS MIPE library collection: OCIMY5_PLB cell viability assay (AID 1918988); note: nearly all actives have a fitted effect of over 65% in size
Procedure, shortened: as §1

[20] = Quantitative High-Throughput drug screen in 47 multiple myeloma cell lines against the NCATS MIPE library collection: PCM6_Riken cell viability assay (AID 1919870); note: nearly all actives have a fitted effect of over 30% in size
Procedure, shortened: as §1
Potency is the fitted concentration of half-maximal effect.

CO[C@H]1CCC(O[C@H]2C[C@H]([C@]3(C)CC[C@]4(C[C@H](O)[C@@H](C)[C@@H]([C@@H](C)C=C(C)C(=O)[C@H](C)C[C@H](C)C(=O)O)O4)O3)O[C@]3(O[C@@H]([C@H]4O[C@@](O)(CO)[C@H](C)C[C@H]4C)C[C@H]3C)[C@H]2C)O[C@H]1C (some centres undefined)
active: Potency [1] 1050 nM | Potency [2] 833 nM | Potency [3] 3720 nM | Potency [4] 148 nM | Potency [5] 1180 nM | Potency [6] 935 nM | Potency [7] 418 nM | Potency [8] 1180 nM | Potency [9] 296 nM | Potency [10] 418 nM | Potency [11] 1180 nM | Potency [12] 1050 nM | Potency [13] 469 nM | Potency [14] 1180 nM | Potency [15] 935 nM | Potency [16] 296 nM | Potency [17] 935 nM | Potency [18] 332 nM

CC(C)(O)C=CC(=O)[C@](C)(O)[C@H]1[C@H](O)C[C@]2(C)[C@@H]3CC=C4[C@@H](C=C(O)C(=O)C4(C)C)[C@]3(C)C(=O)C[C@@]12C
active: Potency [1] 37.2 nM | Potency [2] 418 nM | Potency [3] 1660 nM | Potency [5] 33.2 nM | Potency [6] 23.5 nM | Potency [8] 2640 nM | Potency [9] 526 nM | Potency [10] 66.2 nM | Potency [11] 41.8 nM | Potency [12] 105 nM | Potency [13] 41.8 nM | Potency [14] 33.2 nM | Potency [15] 52.6 nM | Potency [16] 132 nM | Potency [17] 118 nM | Potency [18] 166 nM

N=c1c2c(-c3ccccc3)c(-c3ccccc3)n(Cc3ccccc3)c2ncn1C1CCC(O)CC1 (centres undefined)
active: Potency [1] 18700 nM | Potency [2] 23500 nM | Potency [3] 11800 nM | Potency [6] 132 nM | Potency [19] 11800 nM | Potency [7] 3320 nM | Potency [8] 16600 nM | Potency [9] 4690 nM | Potency [10] 6620 nM | Potency [12] 93.5 nM | Potency [15] 14800 nM | Potency [16] 5900 nM | Potency [17] 2090 nM | Potency [18] 3320 nM

CC(C)(C)c1cc(C=C(C#N)C#N)cc(Br)c1O
active: Potency [1] 23500 nM | Potency [2] 23500 nM | Potency [3] 23500 nM | Potency [6] 4690 nM | Potency [9] 26400 nM | Potency [10] 14800 nM | Potency [11] 11800 nM | Potency [12] 11800 nM | Potency [14] 5260 nM

O=C(N[C@H]1CN2CCC1CC2)c1ccc(Cl)cc1
inactive: Potency [1] | Potency [2] | Potency [3] | Potency [7] | Potency [15] | Potency [16] | Potency [18]
active: Potency [9] 4180 nM | Potency [10] 8330 nM | Potency [11] 6620 nM | Potency [12] 7430 nM | Potency [20] 8330 nM

CC[C@@]1(O)C(=O)OCc2c1cc1n(c2=O)Cc2cc3ccccc3nc2-1
active: Potency [1] 26.4 nM | Potency [2] 590 nM | Potency [3] 166 nM | Potency [4] 296 nM | Potency [6] 1 nM | Potency [19] 166 nM | Potency [7] 833 nM | Potency [8] 235 nM | Potency [9] 332 nM | Potency [10] 14.8 nM | Potency [11] 33.2 nM | Potency [12] 166 nM | Potency [13] 16.6 nM | Potency [14] 209 nM | Potency [20] 372 nM | Potency [15] 743 nM | Potency [16] 743 nM | Potency [17] 418 nM | Potency [18] 105 nM

CCc1c(C(=O)C(N)=O)c2c(OCC(=O)O)cccc2n1Cc1ccccc1
active: Potency [3] 7430 nM
inactive: Potency [1] | Potency [2] | Potency [5] | Potency [6] | Potency [9] | Potency [10] | Potency [11] | Potency [14] | Potency [15] | Potency [16] | Potency [17] | Potency [18]

CC(=CCCC1=CCC(C2=CC(=O)OC2O)OC1O)CCC1=C(C)CCCC1(C)C (centres undefined)
inactive: Potency [1] | Potency [2] | viability [8] 104% | Potency [14] | Potency [16]
active: Potency [4] 2350 nM | Potency [7] 11800 nM | Potency [9] 18700 nM | Potency [10] 16600 nM | Potency [12] 4180 nM | Potency [15] 11.8 nM | Potency [18] 2640 nM

CCC(=O)OC1CCC2C3CCC4=CC(=O)CC[C@@]4(C)C3CC[C@]12C (some centres undefined)
inactive: Potency [1] | Potency [2] | Potency [3] | Potency [11] | Potency [20] | Potency [16] | Potency [17] | Potency [18]
active: Potency [6] 16600 nM

COC(=O)[C@@H](N)CCCN=C(N)N[N+](=O)[O-]
inactive: Potency [1] | Potency [2] | Potency [3] | Potency [9] | Potency [10] | Potency [11] | Potency [14] | Potency [15] | Potency [16] | Potency [17] | Potency [18]

CCCC[N+]1(C)[C@H]2CC(OC(=O)[C@H](CO)c3ccccc3)C[C@H]1[C@H]1O[C@H]12 (some centres undefined)
inactive: Potency [1] | Potency [2] | Potency [3] | Potency [7] | Potency [9] | Potency [10] | Potency [13] | Potency [15] | Potency [16] | Potency [18]

C[C@H]([C@H](O)CCC(C)(C)O)[C@H]1CC[C@@]2(O)C3=CC(=O)[C@@H]4C[C@@H](O)[C@@H](O)C[C@]4(C)[C@@H]3CC[C@]12C
active: Potency [15] 20900 nM
inactive: Potency [1] | Potency [2] | Potency [4] | Potency [6] | Potency [7] | Potency [9] | Potency [10] | Potency [14] | Potency [16] | Potency [17]
